# Data: paper PMC7862700, “An all-to-all approach to the identification of sequence-specific readers for epigenetic DNA modifications on cytosine”
# Experiments:
# Test in all cases: DAPPL (digital affinity profiling via proximity ligation, sequencing); 10 mM Tris-HCl pH 7.5, 50 mM NaCl, 1 mM DTT, 4% glycerol, room temperature, 30 min; GST-TFs on glutathione beads, 16-mer random dsDNA library, 0.1% formaldehyde crosslink after washing; high values mean tight binding
# FLI1 = biological target: T1, FLI1 (Homo sapiens, UniProt Q01543 1-452); conditions: protein: recombinant; tags: N-terminal GST; dsDNA, one strand shown
# T1 sequence: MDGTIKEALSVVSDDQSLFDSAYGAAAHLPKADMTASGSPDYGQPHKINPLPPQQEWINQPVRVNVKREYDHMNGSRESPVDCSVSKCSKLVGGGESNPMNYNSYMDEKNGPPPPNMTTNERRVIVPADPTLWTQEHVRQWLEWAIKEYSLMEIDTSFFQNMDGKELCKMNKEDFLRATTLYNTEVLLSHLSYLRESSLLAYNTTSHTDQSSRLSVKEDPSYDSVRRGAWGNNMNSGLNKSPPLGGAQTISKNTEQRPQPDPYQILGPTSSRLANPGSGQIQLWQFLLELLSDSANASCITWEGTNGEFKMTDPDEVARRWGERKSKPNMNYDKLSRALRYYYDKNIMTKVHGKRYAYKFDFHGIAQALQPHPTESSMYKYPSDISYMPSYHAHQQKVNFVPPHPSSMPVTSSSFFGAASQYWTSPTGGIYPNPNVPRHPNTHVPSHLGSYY
# Summary of the method: (§1)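 Human transcription factors were made in yeast as GST fusions, captured on glutathione beads and barcoded with DNA. With a tag-only sample included, the pool was incubated with 200 nmole of a random double-stranded 16-mer DNA library in Tris/NaCl/DTT/glycerol buffer at room temperature for 30 min, then crosslinked with 0.1% formaldehyde after washing, ligated by proximity, amplified and sequenced. For binding signal, each hexamer's read frequency for a factor is divided by its frequency for the tag-only sample.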
# ELK1 = biological target: T2, ELK1 (Homo sapiens, UniProt P19419 1-428); conditions: protein: recombinant; tags: N-terminal GST; dsDNA, one strand shown
# T2 sequence: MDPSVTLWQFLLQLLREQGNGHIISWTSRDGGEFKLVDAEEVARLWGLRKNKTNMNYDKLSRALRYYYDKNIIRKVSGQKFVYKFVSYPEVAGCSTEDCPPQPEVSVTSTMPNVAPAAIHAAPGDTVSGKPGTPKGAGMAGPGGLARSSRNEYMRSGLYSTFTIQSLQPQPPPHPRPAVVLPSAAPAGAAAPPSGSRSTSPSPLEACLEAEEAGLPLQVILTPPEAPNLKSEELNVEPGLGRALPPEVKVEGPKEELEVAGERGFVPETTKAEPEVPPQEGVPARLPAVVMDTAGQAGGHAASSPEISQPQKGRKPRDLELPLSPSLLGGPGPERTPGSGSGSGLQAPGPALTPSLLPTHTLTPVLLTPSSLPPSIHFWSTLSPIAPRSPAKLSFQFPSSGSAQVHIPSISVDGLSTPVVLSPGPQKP
# Summary of the method: as §1
# GABPA = biological target: T3, GABPA (Homo sapiens, UniProt Q06546 1-454); conditions: protein: recombinant; tags: N-terminal GST; dsDNA, one strand shown
# T3 sequence: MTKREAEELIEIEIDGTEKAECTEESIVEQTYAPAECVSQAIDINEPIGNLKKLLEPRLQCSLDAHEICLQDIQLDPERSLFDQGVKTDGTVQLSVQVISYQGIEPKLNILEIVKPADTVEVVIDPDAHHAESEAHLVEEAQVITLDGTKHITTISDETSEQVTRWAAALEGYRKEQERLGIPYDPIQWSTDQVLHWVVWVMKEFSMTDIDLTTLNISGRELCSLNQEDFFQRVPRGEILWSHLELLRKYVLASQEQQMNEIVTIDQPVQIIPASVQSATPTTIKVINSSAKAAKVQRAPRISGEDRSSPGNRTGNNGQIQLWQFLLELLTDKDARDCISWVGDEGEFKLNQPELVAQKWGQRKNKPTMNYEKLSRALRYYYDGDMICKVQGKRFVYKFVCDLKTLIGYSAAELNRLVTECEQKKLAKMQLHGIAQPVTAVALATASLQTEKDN
# Summary of the method: as §1
# ERG = biological target: T4, ERG (Homo sapiens, UniProt P11308 1-479); conditions: protein: recombinant; tags: N-terminal GST; dsDNA, one strand shown
# T4 sequence: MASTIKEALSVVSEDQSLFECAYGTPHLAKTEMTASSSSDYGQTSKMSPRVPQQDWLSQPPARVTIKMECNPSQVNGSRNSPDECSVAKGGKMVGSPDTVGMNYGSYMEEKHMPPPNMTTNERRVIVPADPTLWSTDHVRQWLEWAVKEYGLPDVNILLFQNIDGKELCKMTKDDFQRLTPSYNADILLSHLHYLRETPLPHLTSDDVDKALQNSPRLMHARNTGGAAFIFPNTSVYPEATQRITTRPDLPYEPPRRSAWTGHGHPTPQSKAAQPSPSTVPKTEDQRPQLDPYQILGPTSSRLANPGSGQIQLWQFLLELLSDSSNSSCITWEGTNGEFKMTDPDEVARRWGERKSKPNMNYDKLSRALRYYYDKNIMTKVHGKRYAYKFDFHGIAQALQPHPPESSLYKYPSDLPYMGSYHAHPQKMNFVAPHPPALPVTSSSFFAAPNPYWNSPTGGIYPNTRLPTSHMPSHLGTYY
# Summary of the method: as §1
# ELF1 = ELF1 (Homo sapiens, UniProt P32519 1-619); conditions: protein: recombinant; tags: N-terminal GST; dsDNA, one strand shown
# Chain of ELF1 (P32519 whole entry): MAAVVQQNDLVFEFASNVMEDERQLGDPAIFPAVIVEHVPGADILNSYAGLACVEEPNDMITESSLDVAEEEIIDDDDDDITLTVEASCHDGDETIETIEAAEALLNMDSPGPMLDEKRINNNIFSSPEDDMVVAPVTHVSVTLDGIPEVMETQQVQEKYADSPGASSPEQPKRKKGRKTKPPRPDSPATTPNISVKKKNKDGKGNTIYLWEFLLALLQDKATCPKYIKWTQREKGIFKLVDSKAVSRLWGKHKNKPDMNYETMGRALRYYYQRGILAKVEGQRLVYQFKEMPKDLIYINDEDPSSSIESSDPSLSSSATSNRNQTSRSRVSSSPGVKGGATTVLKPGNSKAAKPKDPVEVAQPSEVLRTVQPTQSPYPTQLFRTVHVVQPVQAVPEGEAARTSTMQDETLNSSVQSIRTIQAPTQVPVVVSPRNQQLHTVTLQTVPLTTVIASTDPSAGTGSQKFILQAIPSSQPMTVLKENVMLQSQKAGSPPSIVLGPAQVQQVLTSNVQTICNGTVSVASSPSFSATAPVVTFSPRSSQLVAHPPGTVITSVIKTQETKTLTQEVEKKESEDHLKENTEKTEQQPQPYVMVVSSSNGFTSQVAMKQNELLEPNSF
# Summary of the method: as §1
# EHF = biological target: T5, EHF (Homo sapiens, UniProt Q9NZC4 1-300); conditions: protein: recombinant; tags: N-terminal GST; dsDNA, one strand shown
# T5 sequence: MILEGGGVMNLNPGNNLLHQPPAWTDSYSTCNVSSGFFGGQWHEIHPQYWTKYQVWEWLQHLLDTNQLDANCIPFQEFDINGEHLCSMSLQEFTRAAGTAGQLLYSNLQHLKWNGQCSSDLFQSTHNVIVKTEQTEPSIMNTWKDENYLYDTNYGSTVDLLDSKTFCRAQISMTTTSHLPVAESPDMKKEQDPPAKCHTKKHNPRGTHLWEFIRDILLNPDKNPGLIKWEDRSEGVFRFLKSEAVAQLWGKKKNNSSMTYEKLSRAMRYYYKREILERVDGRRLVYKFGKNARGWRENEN
# Summary of the method: as §1
# SPI1 = SPI1 (Homo sapiens, UniProt P17947 1-270); conditions: protein: recombinant; tags: N-terminal GST; dsDNA, one strand shown
# Summary of the method: as §1
# SPIB = SPIB (Homo sapiens, UniProt Q01892 1-262); conditions: protein: recombinant; tags: N-terminal GST; dsDNA, one strand shown
# Chain of SPIB (Q01892 whole entry): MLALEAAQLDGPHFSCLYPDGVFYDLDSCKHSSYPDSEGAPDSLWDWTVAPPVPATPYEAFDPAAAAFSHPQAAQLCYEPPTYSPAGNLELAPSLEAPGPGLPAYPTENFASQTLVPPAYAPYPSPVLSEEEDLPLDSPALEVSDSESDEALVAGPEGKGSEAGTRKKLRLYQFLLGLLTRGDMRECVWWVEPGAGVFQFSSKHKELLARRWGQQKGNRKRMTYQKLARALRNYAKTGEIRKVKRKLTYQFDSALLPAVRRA
# Summary of the method: as §1
# ELK3 = biological target: T6, ELK3 (Homo sapiens, UniProt P41970 1-407); conditions: protein: recombinant; tags: N-terminal GST; dsDNA, one strand shown
# T6 sequence: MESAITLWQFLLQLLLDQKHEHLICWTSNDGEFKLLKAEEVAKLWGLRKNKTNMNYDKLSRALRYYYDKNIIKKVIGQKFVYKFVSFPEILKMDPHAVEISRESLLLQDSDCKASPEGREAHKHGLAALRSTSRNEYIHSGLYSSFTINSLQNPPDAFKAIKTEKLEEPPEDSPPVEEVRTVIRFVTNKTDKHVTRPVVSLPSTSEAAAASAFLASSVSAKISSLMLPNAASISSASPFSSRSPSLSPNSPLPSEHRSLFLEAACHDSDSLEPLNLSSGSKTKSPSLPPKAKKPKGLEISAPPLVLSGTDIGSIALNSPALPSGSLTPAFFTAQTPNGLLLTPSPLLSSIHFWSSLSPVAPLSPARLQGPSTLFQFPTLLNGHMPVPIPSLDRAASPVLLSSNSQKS
# Summary of the method: as §1
# FEV = biological target: T7, FEV (Homo sapiens, UniProt Q99581 1-238); conditions: protein: recombinant; tags: N-terminal GST; dsDNA, one strand shown
# T7 sequence: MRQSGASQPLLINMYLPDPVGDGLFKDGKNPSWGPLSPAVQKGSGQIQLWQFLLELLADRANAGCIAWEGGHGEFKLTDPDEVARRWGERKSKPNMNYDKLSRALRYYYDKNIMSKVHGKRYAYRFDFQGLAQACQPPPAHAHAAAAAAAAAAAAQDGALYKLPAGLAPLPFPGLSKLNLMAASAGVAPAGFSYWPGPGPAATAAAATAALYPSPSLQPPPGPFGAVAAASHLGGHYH
# Summary of the method: as §1
# ETV5 = ETV5 (Homo sapiens, UniProt P41161 1-510); conditions: protein: recombinant; tags: N-terminal GST; dsDNA, one strand shown
# Chain of ETV5 (P41161 whole entry): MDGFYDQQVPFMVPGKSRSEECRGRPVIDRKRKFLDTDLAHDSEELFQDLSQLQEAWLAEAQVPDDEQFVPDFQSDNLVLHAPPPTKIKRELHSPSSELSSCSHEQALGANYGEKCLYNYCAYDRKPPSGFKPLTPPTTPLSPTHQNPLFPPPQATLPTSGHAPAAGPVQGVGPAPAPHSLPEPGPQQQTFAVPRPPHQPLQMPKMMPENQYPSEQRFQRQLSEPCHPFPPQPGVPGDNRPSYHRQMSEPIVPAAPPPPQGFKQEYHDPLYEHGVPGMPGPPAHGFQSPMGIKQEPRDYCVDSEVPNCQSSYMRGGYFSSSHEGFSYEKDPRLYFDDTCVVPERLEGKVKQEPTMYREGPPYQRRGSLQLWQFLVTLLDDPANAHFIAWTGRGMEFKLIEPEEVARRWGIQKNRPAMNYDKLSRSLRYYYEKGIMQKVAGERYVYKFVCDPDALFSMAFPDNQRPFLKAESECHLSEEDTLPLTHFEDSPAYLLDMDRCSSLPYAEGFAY
# Summary of the method: as §1
# HSF1 = HSF1 (Homo sapiens, UniProt Q00613 1-529); conditions: protein: recombinant; tags: N-terminal GST; chain copies: 3; dsDNA, one strand shown
# Chain of HSF1 (Q00613 whole entry): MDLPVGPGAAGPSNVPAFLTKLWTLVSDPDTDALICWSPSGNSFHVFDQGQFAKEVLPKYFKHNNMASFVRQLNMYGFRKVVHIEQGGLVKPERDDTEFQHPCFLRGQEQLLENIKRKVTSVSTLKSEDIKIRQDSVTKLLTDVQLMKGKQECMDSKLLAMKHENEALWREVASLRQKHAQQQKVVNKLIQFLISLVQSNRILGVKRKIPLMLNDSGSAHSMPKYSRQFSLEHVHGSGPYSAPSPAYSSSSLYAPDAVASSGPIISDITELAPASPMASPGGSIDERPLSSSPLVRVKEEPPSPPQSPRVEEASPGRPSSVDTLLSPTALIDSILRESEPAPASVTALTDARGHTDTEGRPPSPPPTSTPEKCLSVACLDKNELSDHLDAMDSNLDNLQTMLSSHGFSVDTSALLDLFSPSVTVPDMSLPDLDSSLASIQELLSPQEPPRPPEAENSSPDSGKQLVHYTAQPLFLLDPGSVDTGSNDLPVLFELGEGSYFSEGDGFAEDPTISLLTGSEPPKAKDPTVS
# Summary of the method: as §1
# SPIC = biological target: T8, SPIC (Homo sapiens, UniProt Q8N5J4 1-248); conditions: protein: recombinant; tags: N-terminal GST; dsDNA, one strand shown
# T8 sequence: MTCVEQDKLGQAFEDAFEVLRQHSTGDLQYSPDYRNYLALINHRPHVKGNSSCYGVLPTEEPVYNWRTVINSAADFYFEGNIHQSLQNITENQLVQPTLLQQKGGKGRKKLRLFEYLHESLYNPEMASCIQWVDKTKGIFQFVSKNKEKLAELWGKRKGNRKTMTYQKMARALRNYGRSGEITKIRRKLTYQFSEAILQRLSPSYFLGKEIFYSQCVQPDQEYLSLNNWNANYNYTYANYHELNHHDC
# Summary of the method: as §1
# ELF4 = ELF4 (Homo sapiens, UniProt Q99607 1-663); conditions: protein: recombinant; tags: N-terminal GST; dsDNA, one strand shown
# Chain of ELF4 (Q99607 whole entry): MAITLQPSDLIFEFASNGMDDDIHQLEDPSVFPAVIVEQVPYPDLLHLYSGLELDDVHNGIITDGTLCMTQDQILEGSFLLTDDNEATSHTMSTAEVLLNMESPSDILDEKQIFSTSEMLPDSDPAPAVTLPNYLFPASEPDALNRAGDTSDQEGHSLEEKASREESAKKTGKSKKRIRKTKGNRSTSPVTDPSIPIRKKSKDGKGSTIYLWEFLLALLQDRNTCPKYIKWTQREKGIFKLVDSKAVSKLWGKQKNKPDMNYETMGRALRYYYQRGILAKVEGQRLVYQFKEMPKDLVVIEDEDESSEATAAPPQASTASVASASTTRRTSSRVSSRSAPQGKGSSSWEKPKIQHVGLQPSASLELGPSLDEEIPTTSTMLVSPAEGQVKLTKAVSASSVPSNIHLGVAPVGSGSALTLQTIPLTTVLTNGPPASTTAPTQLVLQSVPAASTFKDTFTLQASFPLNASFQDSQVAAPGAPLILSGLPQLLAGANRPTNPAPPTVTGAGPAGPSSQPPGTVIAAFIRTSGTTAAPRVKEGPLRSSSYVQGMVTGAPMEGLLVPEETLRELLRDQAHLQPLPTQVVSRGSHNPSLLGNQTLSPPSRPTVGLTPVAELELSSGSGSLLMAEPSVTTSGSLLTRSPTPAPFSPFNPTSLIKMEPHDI
# Summary of the method: as §1
# ELK4 = biological target: T9, ELK4 (Homo sapiens, UniProt P28324-2 1-405); conditions: protein: recombinant; tags: N-terminal GST; dsDNA, one strand shown
# T9 sequence: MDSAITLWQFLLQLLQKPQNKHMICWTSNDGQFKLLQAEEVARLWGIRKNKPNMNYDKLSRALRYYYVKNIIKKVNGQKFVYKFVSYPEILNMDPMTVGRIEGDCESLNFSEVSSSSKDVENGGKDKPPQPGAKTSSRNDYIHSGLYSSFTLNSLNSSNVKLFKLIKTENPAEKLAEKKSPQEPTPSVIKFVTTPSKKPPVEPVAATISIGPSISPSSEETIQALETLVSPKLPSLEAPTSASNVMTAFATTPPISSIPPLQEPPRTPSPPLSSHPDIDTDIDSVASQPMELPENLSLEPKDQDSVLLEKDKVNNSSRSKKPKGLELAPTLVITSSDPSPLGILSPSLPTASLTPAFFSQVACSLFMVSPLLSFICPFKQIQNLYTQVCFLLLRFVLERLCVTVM
# Summary of the method: as §1
# ETV2 = biological target: T10, ETV2 (Homo sapiens, UniProt O00321 1-342); conditions: protein: recombinant; tags: N-terminal GST; dsDNA, one strand shown
# T10 sequence: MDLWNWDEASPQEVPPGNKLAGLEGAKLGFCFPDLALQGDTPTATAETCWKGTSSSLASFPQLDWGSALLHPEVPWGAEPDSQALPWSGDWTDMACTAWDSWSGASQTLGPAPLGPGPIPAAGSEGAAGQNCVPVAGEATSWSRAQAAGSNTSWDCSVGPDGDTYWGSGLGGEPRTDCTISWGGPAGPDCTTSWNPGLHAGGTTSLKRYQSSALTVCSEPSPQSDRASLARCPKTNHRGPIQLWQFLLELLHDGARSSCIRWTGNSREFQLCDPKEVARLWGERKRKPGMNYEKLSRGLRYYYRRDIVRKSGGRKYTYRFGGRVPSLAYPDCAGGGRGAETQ
# Summary of the method: as §1
# ELF3 = biological target: T11, ELF3 (Homo sapiens, UniProt P78545 1-371); conditions: protein: recombinant; tags: N-terminal GST; dsDNA, one strand shown
# T11 sequence: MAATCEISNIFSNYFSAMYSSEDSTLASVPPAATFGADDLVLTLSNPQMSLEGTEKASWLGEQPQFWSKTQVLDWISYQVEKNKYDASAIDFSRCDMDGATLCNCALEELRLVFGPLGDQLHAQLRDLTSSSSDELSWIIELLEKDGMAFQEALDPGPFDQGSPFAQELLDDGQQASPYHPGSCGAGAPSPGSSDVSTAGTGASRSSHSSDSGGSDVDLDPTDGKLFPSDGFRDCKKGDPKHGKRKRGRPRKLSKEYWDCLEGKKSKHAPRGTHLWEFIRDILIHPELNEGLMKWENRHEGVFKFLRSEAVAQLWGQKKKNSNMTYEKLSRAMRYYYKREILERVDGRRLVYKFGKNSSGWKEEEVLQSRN
# Summary of the method: as §1
# CRX = CRX (Homo sapiens, UniProt O43186 1-299); conditions: protein: recombinant; tags: N-terminal GST; dsDNA, one strand shown
# Chain of CRX (O43186 whole entry): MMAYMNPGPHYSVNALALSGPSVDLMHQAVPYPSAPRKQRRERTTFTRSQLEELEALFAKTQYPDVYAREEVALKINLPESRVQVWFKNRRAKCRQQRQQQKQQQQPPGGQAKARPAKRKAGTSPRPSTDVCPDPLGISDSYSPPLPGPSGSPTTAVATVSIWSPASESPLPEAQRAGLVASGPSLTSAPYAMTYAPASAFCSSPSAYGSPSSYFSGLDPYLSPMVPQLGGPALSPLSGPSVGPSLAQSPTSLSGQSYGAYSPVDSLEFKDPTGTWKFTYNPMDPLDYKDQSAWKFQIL
# Summary of the method: as §1
# ETV1 = ETV1 (Homo sapiens, UniProt P50549 1-477); conditions: protein: recombinant; tags: N-terminal GST; dsDNA, one strand shown
# Chain of ETV1 (P50549 whole entry): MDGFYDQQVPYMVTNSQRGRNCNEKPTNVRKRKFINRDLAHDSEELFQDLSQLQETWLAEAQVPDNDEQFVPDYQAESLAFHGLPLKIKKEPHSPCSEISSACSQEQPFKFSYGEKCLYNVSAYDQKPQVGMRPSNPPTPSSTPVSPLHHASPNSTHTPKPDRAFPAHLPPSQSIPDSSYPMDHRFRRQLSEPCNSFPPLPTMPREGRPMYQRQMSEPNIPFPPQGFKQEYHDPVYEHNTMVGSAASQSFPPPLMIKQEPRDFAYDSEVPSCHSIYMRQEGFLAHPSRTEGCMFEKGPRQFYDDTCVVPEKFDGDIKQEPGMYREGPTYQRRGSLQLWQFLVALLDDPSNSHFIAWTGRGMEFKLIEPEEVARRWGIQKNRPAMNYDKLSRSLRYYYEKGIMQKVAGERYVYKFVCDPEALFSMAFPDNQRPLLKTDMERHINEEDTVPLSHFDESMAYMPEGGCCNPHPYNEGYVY
# Summary of the method: as §1
sequence,measurement,setting,value
TTGCTG,binding signal,FLI1,"1.25 fold enrichment (6-mer frequency, TF over GST control)"
same,binding signal,ELK1,"1.13 fold enrichment (6-mer frequency, TF over GST control)"
same,binding signal,GABPA,"1.21 fold enrichment (6-mer frequency, TF over GST control)"
same,binding signal,ERG,"1.13 fold enrichment (6-mer frequency, TF over GST control)"
same,binding signal,ELF1,"1.29 fold enrichment (6-mer frequency, TF over GST control)"
same,binding signal,EHF,"1.25 fold enrichment (6-mer frequency, TF over GST control)"
same,binding signal,SPI1,"1.18 fold enrichment (6-mer frequency, TF over GST control)"
same,binding signal,SPIB,"1.28 fold enrichment (6-mer frequency, TF over GST control)"
same,binding signal,ELK3,"1.33 fold enrichment (6-mer frequency, TF over GST control)"
same,binding signal,FEV,"1.13 fold enrichment (6-mer frequency, TF over GST control)"
same,binding signal,ETV5,"1.09 fold enrichment (6-mer frequency, TF over GST control)"
same,binding signal,HSF1,"1.23 fold enrichment (6-mer frequency, TF over GST control)"
same,binding signal,SPIC,"1.02 fold enrichment (6-mer frequency, TF over GST control)"
same,binding signal,ELF4,"1.35 fold enrichment (6-mer frequency, TF over GST control)"
same,binding signal,ELK4,"1.34 fold enrichment (6-mer frequency, TF over GST control)"
same,binding signal,ETV2,"1.42 fold enrichment (6-mer frequency, TF over GST control)"
same,binding signal,ELF3,"1.33 fold enrichment (6-mer frequency, TF over GST control)"
same,binding signal,CRX,"1.26 fold enrichment (6-mer frequency, TF over GST control)"
same,binding signal,ETV1,"1.39 fold enrichment (6-mer frequency, TF over GST control)"
